The target of assay [1] is Mitogen-activated protein kinase 10 (Mus musculus) (UniProt Q61831). The experiment in a line: JNK3 AlphaScreen Assay (AID 530).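 Further: kinase came from lysate of stimulated human HepG2 cells; signal reports phosphorylation of biotinylated GST-cJun 1-79 at Ser73 with 10 µM ATP; series mostly up to about 57 µM.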 The essentials: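 Kinase buffer: 20 mM Tris-HCl pH 7.6, 10 mM MgCl2, 1 mM DTT, 0.1 mM Na3VO4, 0.01% Tween-20; ATP 10 uM. Substrate biotin-GST-cJun(1-79), enzyme from activated HepG2 lysates. Detection by Ser73 phospho-antibody AlphaScreen.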
Assay [2] addresses 3',5'-cyclic-AMP phosphodiesterase 4B (Homo sapiens) (UniProt Q07343). Briefly: qHTS Assay for Inhibitors of PDE-IV (AID 607; active means well fitted activation curve with a large enough effect in the main read-out, with a control signal flat, not every such curve was filed as active). In outline:
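The readout is membrane depolarisation from a cAMP-sensing CNG channel, detected with a potential dye at ex 535/em 590. Cells were HEK293-derived (endogenous PDE-IV) at 1000 cells/well, titrated up to 22.9 uM final.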

The target of assay [3] is Cytochrome P450 2C9 (Homo sapiens) (UniProt P11712). Briefly: qHTS Assay for Inhibitors and Substrates of Cytochrome P450 2C9 (AID 883; active means well fitted curve in the direction sought with a large enough effect; an effect the other way counts as inactive or inconclusive; further: potency means the concentration at half of the fitted maximal effect; nearly all actives have a fitted effect of over 60% in size). In outline: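 Turnover of Luciferin-H (100uM, KM) by 10nM human CYP2C9 was measured over 60 min at 37C with NADPH regeneration; inhibitors and some substrates reduce luminescence. Data normalized to sulphaphenazole 57uM.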
Assay [4] has as its target Cytochrome P450 3A4 (Homo sapiens) (UniProt P08684). The experiment in a line: qHTS Assay for Activators of Cytochrome P450 3A4 (AID 885; active means well fitted curve in the direction sought with a large enough effect; an effect the other way counts as inactive or inconclusive; further: nearly all actives have a fitted effect of over 65% in size). The essentials:
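Activators are scored by enhanced luminescence from CYP3A4 conversion of luciferin-PPXE (25uM, equal to KM) to luciferin, after 60 min at RT with an NADPH-regenerating system.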

Assay [5] has as its target Cytochrome P450 2C19 (Homo sapiens) (UniProt P33261). Briefly: qHTS Assay for Inhibitors and Substrates of Cytochrome P450 2C19 (AID 899; active means well fitted curve in the direction sought with a large enough effect; an effect the other way counts as inactive or inconclusive; further: potency means the concentration at half of the fitted maximal effect; nearly all actives have a fitted effect of over 60% in size). In outline: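 Reactions contain 5nM enzyme, 10uM Luciferin-H EGE (KM) and 50mM KPO4; compound preincubates 10 min at 37C, NADPH regeneration starts turnover for 60 min. Luminescence after detection reagent gives activity.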
The target of assay [6] is Cytochrome P450 3A4 (Homo sapiens) (UniProt P08684). The experiment in a line: qHTS Assay for Inhibitors and Substrates of Cytochrome P450 3A4 (AID 884; active means well fitted curve in the direction sought with a large enough effect; an effect the other way counts as inactive or inconclusive; further: potency means the concentration at half of the fitted maximal effect; nearly all actives have a fitted effect of over 50% in size). The essentials: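 Luminescent readout of luciferin produced by CYP3A4 (20 nM) dealkylation of Luciferin-PPXE, 25 uM (its KM). NADPH-driven reaction ran 60 min at RT after 10 min compound preincubation; data scaled to 57 uM ketoconazole as 100% inhibition.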

Inconclusive results are not listed. Calls of active or inactive are those of the source. Unless noted, the call rests on the fitted dose curve; in most records, active means well fitted curve in either direction with a large enough effect (not every such curve was filed as active); inconclusive means small, poorly fitted or top-dose-only effect, or another doubt; inactive means flat fitted curve, though single readings scatter.

Chain of 3',5'-cyclic-AMP phosphodiesterase 4B (Homo sapiens) (Q07343 whole entry, looked up): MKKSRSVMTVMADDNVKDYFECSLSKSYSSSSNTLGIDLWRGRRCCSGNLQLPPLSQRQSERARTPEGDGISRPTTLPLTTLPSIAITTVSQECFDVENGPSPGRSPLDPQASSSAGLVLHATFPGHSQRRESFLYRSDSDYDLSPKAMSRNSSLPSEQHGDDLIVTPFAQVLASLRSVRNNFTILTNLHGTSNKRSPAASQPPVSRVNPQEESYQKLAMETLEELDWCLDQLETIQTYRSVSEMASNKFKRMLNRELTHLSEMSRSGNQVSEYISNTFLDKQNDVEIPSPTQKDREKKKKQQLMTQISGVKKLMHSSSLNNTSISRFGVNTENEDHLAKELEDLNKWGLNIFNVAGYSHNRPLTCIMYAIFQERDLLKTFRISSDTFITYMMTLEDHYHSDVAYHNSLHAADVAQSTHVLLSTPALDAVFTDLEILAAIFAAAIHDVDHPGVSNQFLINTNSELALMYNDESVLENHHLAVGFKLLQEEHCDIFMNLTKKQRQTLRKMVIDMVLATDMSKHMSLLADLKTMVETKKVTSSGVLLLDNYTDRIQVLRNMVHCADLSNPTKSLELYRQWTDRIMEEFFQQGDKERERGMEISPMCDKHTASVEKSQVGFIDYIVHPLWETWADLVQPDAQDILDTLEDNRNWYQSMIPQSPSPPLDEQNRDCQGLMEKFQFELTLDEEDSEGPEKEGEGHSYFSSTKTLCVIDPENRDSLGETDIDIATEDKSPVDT
Chain of Cytochrome P450 3A4 (Homo sapiens) (P08684 whole entry, looked up): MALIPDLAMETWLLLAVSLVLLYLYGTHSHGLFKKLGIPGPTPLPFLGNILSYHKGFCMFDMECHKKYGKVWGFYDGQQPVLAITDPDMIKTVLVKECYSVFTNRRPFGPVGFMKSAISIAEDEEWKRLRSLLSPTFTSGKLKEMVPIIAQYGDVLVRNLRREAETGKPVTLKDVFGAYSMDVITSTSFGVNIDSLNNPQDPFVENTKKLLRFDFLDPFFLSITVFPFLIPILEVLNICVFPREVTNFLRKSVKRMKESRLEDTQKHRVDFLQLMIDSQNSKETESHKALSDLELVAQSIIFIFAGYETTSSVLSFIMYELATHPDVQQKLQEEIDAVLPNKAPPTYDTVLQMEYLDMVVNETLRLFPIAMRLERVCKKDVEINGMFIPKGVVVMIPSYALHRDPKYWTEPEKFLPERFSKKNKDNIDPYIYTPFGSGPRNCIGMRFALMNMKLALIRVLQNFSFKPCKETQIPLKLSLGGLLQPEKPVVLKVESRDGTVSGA
Chain of Cytochrome P450 2C19 (Homo sapiens) (P33261 whole entry, looked up): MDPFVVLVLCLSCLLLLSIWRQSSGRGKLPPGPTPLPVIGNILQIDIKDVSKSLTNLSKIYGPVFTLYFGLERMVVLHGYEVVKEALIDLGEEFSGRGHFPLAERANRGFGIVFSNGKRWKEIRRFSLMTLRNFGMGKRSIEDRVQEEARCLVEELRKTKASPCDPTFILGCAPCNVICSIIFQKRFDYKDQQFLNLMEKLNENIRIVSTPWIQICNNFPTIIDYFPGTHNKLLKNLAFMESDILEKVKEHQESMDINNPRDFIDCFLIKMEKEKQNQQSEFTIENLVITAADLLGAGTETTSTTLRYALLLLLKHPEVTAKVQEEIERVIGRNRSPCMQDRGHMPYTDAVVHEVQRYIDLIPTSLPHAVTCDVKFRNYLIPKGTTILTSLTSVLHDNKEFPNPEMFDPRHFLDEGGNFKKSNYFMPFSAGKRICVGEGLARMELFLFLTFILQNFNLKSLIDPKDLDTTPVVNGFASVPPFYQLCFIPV
Chain of Cytochrome P450 2C9 (Homo sapiens) (P11712 whole entry, looked up): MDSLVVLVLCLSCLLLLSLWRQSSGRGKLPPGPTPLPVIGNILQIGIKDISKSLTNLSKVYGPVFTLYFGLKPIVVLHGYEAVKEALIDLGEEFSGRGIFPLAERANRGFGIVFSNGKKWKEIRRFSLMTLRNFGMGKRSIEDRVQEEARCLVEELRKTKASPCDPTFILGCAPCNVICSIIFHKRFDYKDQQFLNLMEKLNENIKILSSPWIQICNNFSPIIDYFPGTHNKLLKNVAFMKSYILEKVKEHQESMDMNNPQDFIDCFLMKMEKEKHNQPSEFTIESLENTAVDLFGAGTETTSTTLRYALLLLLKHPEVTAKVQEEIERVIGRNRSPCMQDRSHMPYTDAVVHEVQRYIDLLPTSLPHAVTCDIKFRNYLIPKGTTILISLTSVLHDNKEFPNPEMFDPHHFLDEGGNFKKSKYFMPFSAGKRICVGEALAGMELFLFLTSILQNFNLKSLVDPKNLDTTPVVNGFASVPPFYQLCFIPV

Turning to `COC(=O)[C@@]1(Cc2ccc(OC)cc2)[C@H]2c3cc(C(=O)N4CCCC4)n(Cc4ccccn4)c3C[C@H]2CN1C(=O)c1ccccc1`, the outcome in assay [1] and in assay [2] was inactive.
`CCC/C=C(\CCC)C(NC(=O)OCC(C)C)c1ccccc1` (stereo not drawn): the outcome in assay [1] and in assay [2] was inactive.
Consider `COC(=O)[C@@]1(Cc2ccc(OC)cc2)[C@H]2c3cc(C(=O)N(C)C)n(CCO)c3C[C@H]2CN1C(=O)c1ccccc1`, for which the molecule was classed as inactive in assay [1] and in assay [2].
As for `O=C(NCc1ccccn1)[C@@H]1C[C@H]1[C@@H](NP(=O)(c1ccccc1)c1ccccc1)c1ccccc1`, the molecule was classed as inactive in assay [1] and in assay [2].
As to `COCCNC(=O)[C@H]1C[C@@H]1[C@H](NP(=O)(c1ccccc1)c1ccccc1)c1ccccc1`, the molecule was called inactive in assay [1] and in assay [2].
With `COC(=O)[C@@]1(Cc2ccc(F)cc2)[C@H]2c3cc(C(=O)N(C)C)n(CCc4ccc(OC)c(Br)c4)c3C[C@H]2CN1C(=O)c1ccccc1`, the molecule was classed as inactive in assay [1] and in assay [2].
With `COC(=O)[C@@]1(Cc2ccccc2)[C@H]2c3cc(C(=O)N(C)C)n(Cc4nc5ccccc5[nH]4)c3C[C@H]2CN1C(=O)c1ccccc1`, the call in assay [1] and in assay [2] was inactive.
Turning to `COC(=O)Cn1c(C(=O)N(C)C)cc2c1C[C@H]1CN(C(=O)c3ccccc3)[C@@](Cc3ccc(OC)cc3)(C(=O)OC)[C@@H]21`, the molecule was classed as inactive in assay [1] and in assay [2].
Take `COCCn1c(C(=O)N2CCCC2)cc2c1C[C@H]1CN(C(=O)c3ccccc3)[C@@](Cc3ccccc3)(C(=O)OC)[C@@H]21`: the outcome in assay [1] and in assay [2] was inactive.
As to `COC(=O)[C@@]1(Cc2ccccc2)[C@H]2c3cc(C(=O)N(C)C)n(Cc4ccc(S(C)(=O)=O)cc4)c3C[C@H]2CN1C(=O)c1ccccc1`, the molecule was classed as inactive in assay [1] and in assay [2].
As for `COc1ccc(CNC(=O)[C@H]2C[C@@H]2[C@H](NP(=O)(c2ccccc2)c2ccccc2)c2ccccc2)cc1OC`, the molecule was classed as inactive in assay [1] and in assay [2].
Take `C[C@@H](C(=O)Nc1ccc2ccccc2c1)[C@H]1C[C@]1(C)[C@H](NS(=O)(=O)c1ccccc1)c1ccccc1`: the outcome in assay [1] and in assay [2] was inactive.
On to `COC(=O)[C@@]1(Cc2ccc(F)cc2)[C@H]2c3cc(C(=O)N(C)C)n(Cc4ccc(O)c(OC)c4)c3C[C@H]2CN1C(=O)c1ccccc1`, for which the result in assay [1] and in assay [2] was inactive.
Regarding `C[C@@H](C(=O)NCc1ccc(C(F)(F)F)nc1)[C@H]1C[C@]1(C)[C@H](NC(=O)OCc1ccccc1)c1ccccc1`, the molecule was classed as inactive in assay [1] and in assay [2].
Turning to `COC(=O)[C@@]1(Cc2ccccc2)[C@H]2c3cc(C(=O)N(C)C)n(CCF)c3C[C@H]2CN1C(=O)c1ccccc1`, the call in assay [1] and in assay [2] was inactive.
For `COC(=O)[C@@]1(Cc2ccc(OC)cc2)[C@H]2c3cc(C(=O)N(C)C)n(Cc4ccccn4)c3C[C@H]2CN1C(=O)c1ccccc1`, the call in assay [1] and in assay [2] was inactive.
For `Cc1ccc(CNC(=O)[C@H](C)[C@H]2C[C@]2(C)[C@H](NC(=O)OCc2ccccc2)c2ccccc2)c(F)c1F`, the molecule was classed as inactive in assay [1] and in assay [2].
In the case of `COC(=O)[C@@]1(Cc2ccc(F)cc2)[C@H]2c3cc(C(=O)N4CCCC4)n(CCSCCO)c3C[C@H]2CN1C(=O)c1ccccc1`, the molecule was classed as inactive in assay [1] and in assay [2].
`COc1ccc(NC(=O)CCCCC#Cc2ccccc2)cc1`: the molecule was called inactive in assay [1] and in assay [2].
Regarding `COC(=O)[C@@]1(Cc2ccccc2)[C@H]2c3cc(C(=O)N(C)C)n(Cc4ccc(OC)c(OC)c4)c3C[C@H]2CN1C(=O)c1ccccc1`, the molecule was classed as inactive in assay [1] and in assay [2].
For the molecule `COC(=O)[C@@]1(Cc2ccc(OC)cc2)[C@H]2c3cc(C(=O)N4CCCC4)n(C[C@H](O)CO)c3C[C@H]2CN1C(=O)c1ccccc1`, the molecule was called inactive in assay [1] and in assay [2].
Take `COC(=O)[C@@]1(Cc2ccc(F)cc2)[C@H]2c3cc(C(=O)N(C)C)n(Cc4cc(C)n(C)n4)c3C[C@H]2CN1C(=O)c1ccccc1`: the result in assay [1] and in assay [2] was inactive.
As for `COC(=O)[C@@]1(Cc2ccc(F)cc2)[C@H]2c3cc(C(=O)N4CCCC4)n(CCc4c[nH]c5ccc(OC)cc45)c3C[C@H]2CN1C(=O)c1ccccc1`, the molecule was called inactive in assay [1] and in assay [2]. Also, the Potency in assay [3] and in assay [5] was 7.94 µM (active) in each case. In addition, the Potency entry in assay [4] is “inactive”.
In the case of `COC(=O)Cn1c(C(=O)N(C)C)cc2c1C[C@H]1CN(C(=O)c3ccccc3)[C@@](Cc3ccc(F)cc3)(C(=O)OC)[C@@H]21`, the molecule was classed as inactive in assay [1] and in assay [2].
`Cc1c2c(nc3ccccc13)OCC2`: the result in assay [1] and in assay [2] was inactive.
Turning to `C/C(=C\C1CCCCC1)C(NC(=O)c1cccnc1)c1ccc(-c2ccccc2)cc1` (stereo not drawn), the molecule was classed as inactive in assay [1] and in assay [2].
For the molecule `COC(=O)[C@@H]1C[C@H]1[C@@H](NC(C)=O)c1ccccc1`, the outcome in assay [1] and in assay [2] was inactive.
Regarding `COC(=O)[C@@]1(Cc2ccccc2)[C@H]2c3cc(C(=O)N(C)C)n(Cc4c(CO)[nH]cc(C)c4=O)c3C[C@H]2CN1C(=O)c1ccccc1`, the molecule was classed as inactive in assay [1] and in assay [2]. Besides, the Potency is 0.631 µM (active) in assay [3], 1.58 µM (active) in assay [6] and 3.16 µM (active) in assay [5]. The Potency entry in assay [4] is “inactive”.

The values are drawn from PubChem BioAssay (NCATS).
